Assay results: PubChem BioAssay (EPA / NIEHS)
Where “and” joins values, the source holds several entries; their conditions need not be identical. Equal values may be shown once. Results filed as inconclusive are left out. More than one record can exist for a structure, and the calls need not agree. Calls of active or inactive are those of the source. The calls were made as follows, unless noted: active = hit-call score of the fitted dose curve at least 0.9, where 1 is the maximum; inconclusive = response in the unintended direction; inactive = score below 0.9.

What was measured:
[1] = read-out: UDP glucuronosyltransferase (UGT1A1), UGT1A1 (gene 54658); assay: LTEA_HepaRG_UGT1A1: Life Technologies and Expression Analysis (LTEA) Assay for UDP glucuronosyltransferase (UGT1A1) using HepaRG (AID 2283538; active = hit-call score of the fitted dose curve at least 0.9, where 1 is the maximum; inactive = score below 0.9); details: mRNA level, 48 h; actives raise or lower the signal
Outline: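 HepaRG cells, 0.5% DMSO vehicle, 48 h exposure in serum-free induction medium to 8-point half-log series topping at 100 uM, in duplicate. UGT1A1 mRNA by Fluidigm qRT-PCR, normalized to ACTB/GAPDH/POLR2A; bidirectional fit versus DMSO.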

[2] = read-out: UDP glucuronosyltransferase (UGT1A6), UGT1A6 (gene 54578); assay: LTEA_HepaRG_UGT1A6: Life Technologies and Expression Analysis (LTEA) Assay for UDP glucuronosyltransferase (UGT1A6) using HepaRG (AID 2283539; active = hit-call score of the fitted dose curve at least 0.9, where 1 is the maximum; inactive = score below 0.9); details: mRNA level, 48 h; actives raise or lower the signal
Outline: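 Measures mRNA change in HepaRG hepatic cells exposed 48 h to chemicals (eight-point, maximum 100 uM, 0.5% DMSO vehicle) in serum-free induction medium. Expression normalized to endogenous controls; DMSO served as negative control and baseline.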

[3] = read-out: X-box binding protein 1 (XBP1), XBP1 (gene 7494); assay: LTEA_HepaRG_XBP1: Life Technologies and Expression Analysis (LTEA) Assay for X-box binding protein 1 (XBP1) using HepaRG (AID 2283540; active = hit-call score of the fitted dose curve at least 0.9, where 1 is the maximum; inactive = score below 0.9); details: mRNA level, 48 h; actives raise or lower the signal
Outline: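 Eight concentrations (half-log, highest 100 uM, 0.5% DMSO) tested in duplicate on HepaRG cells over 48 h in serum-free induction medium; qRT-PCR of XBP1 normalised to ACTB, GAPDH, POLR2A.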

[4] = LTEA_HepaRG_LDH_cytotoxicity: Cytotoxicity Assessment in the Life Technologies and Expression Analysis (LTEA) Assay (AID 2283563);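 as to AC50: LDH activity released into spent culture medium as a marker of cell death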
Outline: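 Spent-medium LDH after 48 h chemical exposure of HepaRG cells in serum-free induction medium; eight concentrations, half-log dilutions from 100 uM, duplicate wells, fitted upward relative to 0.5% DMSO.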

[5] = ATG_XTT_Cytotoxicity: Cytotoxicity Assessment in the Attagene TRANS-FACTORIAL HepG2 Assay (AID 2283584);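 as to AC50: XTT signal for cell number as viability in transfected HepG2 cells; cells exposed to compound for 24 h before reading; active means loss of viability signal versus DMSO baseline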
Outline: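 24 h chemical exposure of reporter-transfected HepG2; XTT signal loss vs DMSO indicates cytotoxicity.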

[6] = TOX21_p53_BLA_p2_viability: Viability Assessment in the Tox21 HCT-116 p53 Agonism Beta-lactamase Assay, Phase 2 (AID 2283591);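 also: compound exposure lasted 16 h at 37 °C; actives lower the ATP signal meaning cytotoxicity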
Outline: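 HCT116 p53-bla cells, 4000/well, dosed after 5 h plating (217-fold dilution of DMSO stocks) and incubated 16 h at 37C. Viability taken as cellular ATP by CellTiter-Glo luminescence after 30 min RT; signal loss marks cytotoxicity.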

[7] = biological target: Cellular tumor antigen p53 (Homo sapiens) (UniProt P04637); assay: TOX21_p53_BLA_p2_ratio: Tox21 HCT-116 p53 Agonism Beta-lactamase Assay, Ratio, Phase 2 (AID 2283592)
Cellular tumor antigen p53 (Homo sapiens), sequence (P04637 whole entry, looked up): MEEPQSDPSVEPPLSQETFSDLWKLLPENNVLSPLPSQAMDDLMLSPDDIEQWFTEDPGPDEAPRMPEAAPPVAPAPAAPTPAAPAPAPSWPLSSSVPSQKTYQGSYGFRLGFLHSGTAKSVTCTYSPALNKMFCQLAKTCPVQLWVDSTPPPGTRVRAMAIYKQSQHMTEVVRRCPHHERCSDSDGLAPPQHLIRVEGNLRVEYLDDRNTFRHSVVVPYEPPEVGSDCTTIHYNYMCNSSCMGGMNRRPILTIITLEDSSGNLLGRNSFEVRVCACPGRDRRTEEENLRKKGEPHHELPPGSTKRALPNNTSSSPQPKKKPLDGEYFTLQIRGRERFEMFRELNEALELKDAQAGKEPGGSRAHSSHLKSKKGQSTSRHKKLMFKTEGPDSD
Outline: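 Human colon HCT116 cells with an inducible p53 beta-lactamase reporter are exposed to test chemicals for 16 h at 37C. Reporter induction is read as the 460/530 nm emission ratio after CCF4-AM loading, normalized to DMSO.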

[8] = TOX21_p53_BLA_p3_viability: Viability Assessment in the Tox21 HCT-116 p53 Agonism Beta-lactamase Assay, Phase 3 (AID 2283593);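 also: cells exposed to compound for 16 h before reading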
Outline: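 HCT116 cells, 4000/well, dosed 5 h after plating by pin transfer (217-fold dilution from DMSO stock) and incubated 16 h at 37C, 5% CO2. Viability read as ATP luminescence with CellTiter-Glo after 30 min at room temperature.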

[9] = biological target: Cellular tumor antigen p53 (Homo sapiens) (UniProt P04637); assay: TOX21_p53_BLA_p3_ratio: Tox21 HCT-116 p53 Agonism Beta-lactamase Assay, Ratio, Phase 3 (AID 2283596)
Outline: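 HCT116 p53-bla cells (4000/well) given compound in DMSO (217-fold dilution) after 5 h, incubated 16 h at 37C. CCF4-AM substrate 2 h at room temperature; 460/530 nm emission ratio, gain fitted against DMSO.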

[10] = TOX21_p53_BLA_p4_viability: Viability Assessment in the Tox21 HCT-116 p53 Agonism Beta-lactamase Assay, Phase 4 (AID 2283597);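 also: hits lower the luminescence signal meaning cytotoxicity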
Outline: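 Luminescent ATP readout (CellTiter-Glo, 30 min, room temperature) in the same wells as the p53 bla ratio. HCT116 cells were treated for 16 h at 37C with DMSO-dissolved compounds.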

Measured: AC50

CCCCN(CCCC)N=O
inactive: [1] | [2] | [3] | [4] | [5] | [6] | [7] | [8] | [9] | [10]

O=P(Oc1ccccc1)(Oc1ccccc1)Oc1ccccc1
inactive: [2] | [3] | [6] | [7] | [8] | [9] | [10]
active: [1] 3.1 µM | [4] 72.7 µM

ClC(Cl)c1ccccc1
inactive: [1] | [2] | [3] | [4] | [5]

CCOP(=S)(Oc1ccc([N+](=O)[O-])cc1)c1ccccc1 (stereo not given)
active: [1] 12.7 µM
inactive: [2] | [3] | [4]

O=[N+]([O-])c1ccccc1
inactive: [1] | [2] | [3] | [4] | [6] | [7] | [8] | [9] | [10]

CCCCCCCc1ccc(O)cc1
inactive: [1] | [2] | [3] | [4]

CN(C)C(=O)Cl
inactive: [1] | [2] | [3] | [4] | [5]

OCC1CO1 (stereo not given)
inactive: [1] | [2] | [3] | [4] | [5] | [7] | [8] | [9] | [10]

O=[N+]([O-])c1ccc(Cl)c(Cl)c1
active: [1] 13.5 µM
inactive: [2] | [3] | [4]

CCC(C)(C)c1ccc(O)cc1
inactive: [1] | [2] | [3] | [4] | [5] | [6] | [7] | [8] | [9] | [10]

CCNc1nc(Cl)nc(NC(C)(C)C)n1
active: [1] 6.03 µM
inactive: [2] | [3] | [4] | [5]

Nc1cc2c3c(c1)C(c1ccccc1)=N[C@@H](NC(=O)c1cccnc1)C(=O)N3CC2
inactive: [1] | [2] | [3] | [4]

c1nc[nH]n1
inactive: [1] | [2] | [3] | [4] | [5] | [6] | [7] | [9]

CC(Cl)(Cl)C(=O)O
inactive: [1] | [2] | [3] | [4]

CCCCc1ccccc1
inactive: [1] | [2] | [3] | [4]

Cc1ccc(O)cc1C
inactive: [1] | [2] | [3]

CSC(C)(C)C=NO
inactive: [1] | [2] | [3] | [4]

CCCN(CCC)c1c([N+](=O)[O-])cc(C(C)C)cc1[N+](=O)[O-]
active: [1] 1.85 µM | [2] 1.17 µM
inactive: [3] | [4] | [6] | [7] | [8] | [9] | [10]

c1ccc(OP(Oc2ccccc2)Oc2ccccc2)cc1
inactive: [1] | [2] | [3] | [4] | [5] | [7] | [9] | [10]

COCCOCCO
active: [1] 1.57 µM
inactive: [2] | [3] | [4]

Nc1ccc(Cl)cc1
inactive: [2] | [3] | [4] | [6] | [7] | [8] | [9] | [10]
active: [1] 36.5 µM

CC(C)(C)c1ccc(O)cc1
inactive: [1] | [2] | [3]

CC(C)(C)OOC(C)(C)C
inactive: [1] | [2] | [3] | [4] | [6] | [7] | [8] | [9] | [10]

Cc1ccc([N+](=O)[O-])cc1C
inactive: [1] | [2] | [3] | [4] | [5]

O=C(O)C(Cl)Cl
active: [2] 0.312 µM
inactive: [1] | [3] | [4] | [5]

CCOP(=S)(OCC)SCSCC
inactive: [1] | [2] | [3] | [4] | [5]

ClC1=C(Cl)C2(Cl)C3C(Cl)C(Cl)CC3C1(Cl)C2(Cl)Cl (stereo not given)
inactive: [2] | [3] | [4] | [8] | [9] | [10]
active: [1] 2.81 µM | [5] 157 µM | [6] 50.8 µM and 46 µM | [7] 61.5 µM and 80.2 µM | [8] 55.6 µM | [9] 86.1 µM | [10] 64.1 µM

Nc1ccc2ccccc2c1
active: [1] 18.8 µM
inactive: [2] | [3] | [4] | [5] | [6] | [7] | [9] | [10]

CCCCN(CCCC)SN(C)C(=O)Oc1cccc2c1OC(C)(C)C2
active: [1] 10 µM
inactive: [2] | [3] | [4] | [5]

O=P(OCC(Br)CBr)(OCC(Br)CBr)OCC(Br)CBr (stereo not given)
inactive: [6] | [7] | [8] | [10]
active: [7] 80.2 µM | [9] 75.3 µM and 86.9 µM

O=C(CBr)OCc1ccccc1
inactive: [6] | [7] | [9]

CC(C)Nc1ccc(Nc2ccccc2)cc1
active: [6] 46.1 µM and 45.9 µM and 23 µM | [7] 14.6 µM and 23.1 µM | [9] 66.1 µM and 76.4 µM and 31.5 µM | [10] 46.1 µM and 45.9 µM and 19.2 µM
inactive: [7] | [8]

O=S(=O)(c1ccc(O)cc1)c1ccc(O)cc1
inactive: [5] | [6] | [7] | [8] | [9] | [10]

CNC(=O)Oc1ccc(N(C)C)c(C)c1
inactive: [7] | [9]

CCOP(=S)(OCC)SCn1nnc2ccccc2c1=O
inactive: [5] | [6] | [7] | [8] | [9] | [10]

O=S1(=O)OCC2C(CO1)C1(Cl)C(Cl)=C(Cl)C2(Cl)C1(Cl)Cl (stereo not given)
inactive: [5] | [6] | [7] | [8] | [9] | [10]

CO/N=C(/C(=O)OC)c1ccccc1COc1ccccc1C
active: [7] 27.1 µM
inactive: [6] | [8] | [9] | [10]

NNC(N)=S
inactive: [6] | [7] | [8] | [9] | [10]

Cc1ccc2c(c1N)C(=O)c1ccccc1C2=O
inactive: [6] | [7] | [8] | [9] | [10]

CCOP(=S)(S)OCC
inactive: [6] | [7] | [9] | [10]

c1ccc2c(c1)sc1ccccc12
inactive: [6] | [7] | [8] | [9] | [10]

CCCCOCC1CO1 (stereo not given)
inactive: [5] | [7] | [9]

CC1=C(C(=O)Nc2ccccc2)S(=O)(=O)CCO1
active: [7] 22.1 µM
inactive: [6] | [10]

O=NN1CCCC1
inactive: [6] | [7] | [8] | [9]

CCCCc1ccc(O)cc1
inactive: [5] | [7] | [9] | [10]

CCOP(=S)(NC(C)C)Oc1ccccc1C(=O)OC(C)C (stereo not given)
inactive: [6] | [7] | [8]
active: [10] 33.5 µM

C/C(=N\NC(=O)Nc1cc(F)cc(F)c1)c1ncccc1C(=O)O
inactive: [6] | [7] | [8] | [9]

CCCCOCCOP(=O)(OCCOCCCC)OCCOCCCC
inactive: [6] | [7] | [8] | [10]

Cc1c([N+](=O)[O-])cc2c(c1[N+](=O)[O-])C(C)(C)CC2(C)C
inactive: [5] | [7] | [9]

COC(N)=O
inactive: [6] | [7] | [8] | [10]

CC1(C)CN=C(NN=C(/C=C/c2ccc(C(F)(F)F)cc2)/C=C/c2ccc(C(F)(F)F)cc2)NC1
active: [6] 14.7 µM | [7] 20.6 µM | [8] 31.6 µM | [9] 39.5 µM
inactive: [10]

CCN(CC)C1CCCCC1
inactive: [7] | [8] | [9]

FC(F)(F)c1ccc(Cl)cc1
inactive: [5] | [7] | [8] | [9]

CCCCC(CC)COC(=O)c1c(Br)c(Br)c(Br)c(Br)c1C(=O)OCC(CC)CCCC (stereo not given)
inactive: [7] | [9]

CCCCN(CC)C(=O)SCCC
inactive: [6] | [7] | [8] | [9] | [10]

O=c1ssc(Cl)c1Cl
active: [8] 73.7 µM | [9] 61.2 µM
inactive: [6] | [7]

O=c1[nH]c2ccccc2c(=O)o1
inactive: [7] | [9] | [10]

COP(=O)(O)OC
inactive: [6] | [7] | [8] | [9]

CC(=O)CCc1ccc2c(c1)OCO2
inactive: [5] | [7] | [9]
